# Bioassay records from PubChem BioAssay.
# Rows were chosen to be rich in hits. Some 4.6% of all compounds tested hit in one or more screens of this group.
# Lassa entry inh: blocks Lassa virus binding to or entry into cells | actives 1.2% (n = 300,000) | Potency, µM (doses to about 37.9 µM), without a hit: top-dose activity change, negative = inhibition, hits mostly inhibitors | AID 540256 | Lassa virus pseudotype entry inhibition, cell reporter; calls by dose curve; tested in HEK293 cells; note: nearly all actives have a fitted effect of over 50% in size
# Marburg entry inh: Marburg virus entry inhibition; Potency, µM (doses to about 37.8 µM), for inactives: top-dose activity change, negative = inhibition, actives largely listed as inhibitors; actives 1.8% (n = 300,000); Marburg virus pseudotyped entry inhibition, cell reporter; calls by dose curve; tested in HEK293 cells
# HCV inh: HCV inhibition. Potency, µM (titrated, usually from 41.8 µM), for the others: top-dose activity change, negative = inhibition, most hits filed as inhibitors. actives 3.4% (n = 340,000). Huh7.5.1 HCVcc-Cre infection, luciferase reporter, 44 h; active = well fitted inhibition curve with a large enough effect; inconclusive = small, poorly fitted or top-dose-only effect, or another doubt; inactive = no such curve, though single readings can be large or run the other way
#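 Antiviral activity was scored by luciferase reporter output from cells infected with HCVcc-Cre (~0.5 moi) in presence of compound, 44 h infection period, cells seeded 1,000/well 4 h prior.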
# Vaccinia Venus: vaccinia inhibition (Venus reporter) | actives 0.46% (n = 330,000) | Vaccinia virus Venus reporter expression, fluorescence | Potency, µM (series often up to 36.5 µM), inactives show top-dose activity change, negative = inhibition, most hits filed as inhibitors; calls by dose curve; tested in A549 cells; note: nearly all actives have a fitted effect of over 30% in size
# Vaccinia mCherry: inhibitors of vaccinia virus infection (mCherry reporter signal); actives 0.63% (n = 310,000); Potency, µM (top dose mostly 36.5 µM), for inactives: top-dose activity change, negative = inhibition, usual class: inhibitors; Vaccinia virus mCherry reporter infection, fluorescence; AID 720579; calls by dose curve; tested in A549 cells; note: nearly all actives have a fitted effect of over 35% in size
# * = called active by the depositor; i = inactive; ? = inconclusive; . = not tested or not shown; [ ] = another dose, or the depositor's remark. % is set by controls: 0 for no effect and ±100 for the full control effect; potency is the fitted concentration of half-maximal effect.
SMILES,Lassa entry inh,Marburg entry inh,HCV inh,Vaccinia Venus,Vaccinia mCherry
CCn1c(NCc2ccccc2NS(=O)(=O)c2ccc(C)cc2)nc2ccccc21,?,21µM*,14µM*,?,?
CCCCC(=O)NCCNc1nc2c(c(=O)n(C)c(=O)n2C)n1Cc1ccc(F)cc1,9.2µM*,?,-13%,?,i
O=C(O)/C=C\C(=O)Nc1ccccc1C#Cc1ccccc1,10%,3%,11µM*,.,.
O=C(CSc1nc2ccccc2c(=O)n1Cc1ccco1)c1ccccc1,?,-7%,?,-13%,-3%
COc1ccc(C(=O)OCC(=O)c2ccc(C3CCCCC3)cc2)cc1,2.2µM*,?,?,-4%,-10%
COc1cc2nc(N3CCN(C)CC3)nc(NC3CCN(Cc4ccccc4)CC3)c2cc1OC,.,.,.,-27%,-1%
O=C(N/N=C/c1ccc(O)c(O)c1)N/N=C/c1ccc(O)c(O)c1,-8%[46.1 µM],?,15%,-3%,?
Cc1cc2ccccc2cc1C(=O)c1ccccc1,-14%[46.1 µM],?,-12%,0%,i
CC(C)=CCCC(C)=CCN1C(=O)[C@@]2(C[C@@H](C)C[C@@H](C)O2)c2ccccc21,.,-7%[14.2 µM],.,.,.
CCCC[C@]12Cc3cc(OC)c(OC)cc3[C@H](O1)C1=C(CC3(CCCCC3)OC1=O)O2,.,-24%[14.2 µM],.,.,.
O=S(=O)(c1ccc(OC(F)(F)F)cc1)N1CCC(c2nc3ccccc3s2)CC1,-12%[46.1 µM],6%[46.1 µM],.,-4%,3%
Cc1ccc(-c2ccc(C(=O)NCc3ccc(Cl)cc3)o2)c2ccccc12,21µM*,5%,-5%[8.37 µM],-19%,?
COc1cc(NS(=O)(=O)c2ccc(NC(=S)NC(=O)CC(C)C)cc2)nc(OC)n1,8%,-16%[46.1 µM],9%,?,11µM*
N#Cc1c(NCc2ccccc2)ccnc1NCc1cccnc1,-23%,?,7.1µM*,?,?
CC(=O)Nc1ccc(NC(=O)CN2C(=O)CC(c3ccco3)Sc3ccccc32)cc1 (stereo not drawn),.,5%[46.1 µM],.,7%,6%
CC1CC(C)CN(CCOCCSc2ccccc2)C1 (stereo not drawn),9.2µM*,?,?,-18%,-3%
CCc1nc2cc(C(=O)NC3CCOC(C)(C)C3)cc(NC(=O)c3ccccc3OC)c2n1C (stereo not drawn),.,.,.,-11%,-24%
CCOC(=O)c1c(-n2c(C)cc(C=O)c2C)sc2c1CCCC2,9.2µM*,12µM*,?,.,.
CC(C)Cn1c(=O)c2ccccc2n2c(CCC(=O)Nc3ccc(F)cc3)nnc12,.,?,.,-23%,-7%
Cc1oc(-c2ccccc2NC(=O)C2CCC2)nc1CNC(=O)c1c(F)ccc(F)c1F,.,.,.,9%,-11%
COc1ccc(CN2CCC3(CCC(CNC(=O)C4CCCO4)O3)CC2)c(C)c1C (stereo not drawn),.,.,.,45%,-1%
Cc1c(OC(C)C(=O)NCC(O)c2ccccc2)ccc2c3c(c(=O)oc12)CCCC3 (stereo not drawn),.,.,25µM*,.,.
O=C(Nc1cccc2ncccc12)c1cc([N+](=O)[O-])ccc1Cl,1%[46.1 µM],7%[46.1 µM],8.9µM*,-12%,-14%
O=C(Nc1ccc2c(c1)CCCN2C(=O)c1cccs1)c1ccccc1,?,?,32µM*,-11%,-7%
CCOC(=O)C1(CCc2ccccc2)CCN(Cc2cccc3cnccc23)CC1,?,?,10µM*,-9%,-18%
SMILES,Lassa entry inh,Marburg entry inh,HCV inh,Vaccinia Venus,Vaccinia mCherry
CC(=O)c1ccc(-c2cc(F)cc3c2OC(CNC(=O)Cc2cn4ccsc4n2)C3)s1 (stereo not drawn),.,.,.,3%,-14%
CCc1ccc(C2=CC(c3cccc(C)c3)n3c(nc4ccccc43)N2)cc1 (stereo not drawn),?,.,.,42%,-26%
Cc1ccc(/C=C2/CCc3c([nH]c4ccccc34)C2=O)cc1,?,?,?,-11%,i
O=C([C@@H]1C[C@@H](Sc2nc3ccccc3[nH]2)CN1CC1CCCCC1)N1CCOCC1,.,.,.,-7%,-7%
COc1cccc(CN2C(=O)c3ccccc3Sc3ccc(C(=O)OCc4ccco4)cc32)c1,-29%[46.1 µM],.,.,-16%,-21%
O=C1/C(=C\c2ccccc2)CCc2c1[nH]c1ccccc21,?,16µM*,?,.,.
CC12CCC(O)CC1CCC1C2CCC2(C)C(C3=CC(=O)OC3)C(O)CC12O (stereo not drawn),3.2µM*,0.63µM*,?,1.8µM*,1.3µM*
COc1cc2sc(C)nc2c2ccccc12,.,.,10µM*,.,.
